Holding throughout (assay): peptide microarray binding signal (635 nm), min-max normalized on array (fraction of array maximum); higher = stronger binding
Holding throughout (settings): peptide region: H3 1-13

Assay [1] has as its target T1, HaloTag-ATRX ADD domain (163-292).
T1 chain: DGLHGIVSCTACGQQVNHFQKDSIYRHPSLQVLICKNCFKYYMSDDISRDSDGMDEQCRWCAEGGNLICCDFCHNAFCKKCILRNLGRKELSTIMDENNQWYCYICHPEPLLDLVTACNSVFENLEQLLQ
The method, then:
(§1)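 Histone 13-mer peptides were synthesized as cellulose conjugates with a C-terminal 20-atom PEG linker and printed in triplicate on nitrocellulose. The sequence given is the unmodified backbone; PTMs (Kme1/2/3, Kac, Sph/Tph, Rme/Rme2a/Rme2s, Rcit) are listed in the label and the 'peptide modifications' condition. Slides were probed at 4 °C for 1 h with biotin-labelled (HQ)5-HaloTag reader fusions (ATRX-ADD, ING2-PHD) then streptavidin-Alexa647, or with rabbit histone antibodies then anti-rabbit Alexa647. The mean 635 nm signal of the triplicate spots was scaled 0-1 between the lowest and highest values on each array.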

For assay [2], the target named is HaloTag-ING2 PHD (mouse Ing2 200-280). The method, then:
as §1

For assay [3], the target named is anti-H3K4me3 antibody ab8580. The method, then: as §1
Assay [4] has as its target anti-H3K9me3 antibody ab8898. Here is the method:
as §1

Where [5] appears, read: peptide modifications: H3R2me2s H3T3ph, binder concentration: 1:2,000 dilution.
Where [6] appears, read: peptide modifications: H3R2me2s H3T3ph, binder concentration: 1:10,000 dilution.
The mark [7] stands for this setting: peptide modifications: H3R2me2s H3T6ph, binder concentration: 1:2,000 dilution.
Setting [8] is: peptide modifications: H3R2me2s H3T6ph, binder concentration: 1:10,000 dilution.
The mark [9] stands for this setting: peptide modifications: H3R2me2s H3K9me1, binder concentration: 1:2,000 dilution.
The mark [10] stands for this setting: peptide modifications: H3R2me2s H3K9me1, binder concentration: 1:10,000 dilution.
Setting [11] is: peptide modifications: H3R8cit H3K9me2, binder concentration: 1:2,000 dilution.
The mark [12] stands for this setting: peptide modifications: H3R8cit H3K9me2, binder concentration: 1:10,000 dilution.
Setting [13] is: peptide modifications: H3R2me2a, binder concentration: 1:2,000 dilution.
Setting [14] is: peptide modifications: H3R2me2a, binder concentration: 1:10,000 dilution.
[15] abbreviates: peptide modifications: H3R8cit H3K9ac, binder concentration: 1:2,000 dilution.
Setting [16] is: peptide modifications: H3R8cit H3K9ac, binder concentration: 1:10,000 dilution.
[17] abbreviates: peptide modifications: H3R2me2s H3K4ac, binder concentration: 1:2,000 dilution.
[18] abbreviates: peptide modifications: H3R2me2s H3K4ac, binder concentration: 1:10,000 dilution.
Setting [19] is: peptide modifications: H3R2me2s H3K4me1, binder concentration: 1:2,000 dilution.
The mark [20] stands for this setting: peptide modifications: H3R2me2s H3K4me1, binder concentration: 1:10,000 dilution.
Where [21] appears, read: peptide modifications: H3R2me2a H3K9me2, binder concentration: 1:2,000 dilution.
Setting [22] is: peptide modifications: H3R2me2a H3K9me2, binder concentration: 1:10,000 dilution.
Setting [23] is: peptide modifications: H3R2me2s H3K4me2, binder concentration: 1:2,000 dilution.
Setting [24] is: peptide modifications: H3R2me2s H3K4me2, binder concentration: 1:10,000 dilution.

Consider 10 molecules from the supplement of paper PMC4022240.

± gives the standard deviation.

As for ARTKQTARKSTGG [H3 1-13 A Rme2s Tph K Q T A R K S T G G], the “peptide microarray binding signal” value in assay [1] (peptide modifications: H3R2me2s H3T3ph, binder concentration: 50 nM) is 0.0063 ± 0.00015; in assay [1] (peptide modifications: H3R2me2s H3T3ph, binder concentration: 500 nM), 0.0137 ± 0.00078; in assay [2] (peptide modifications: H3R2me2s H3T3ph, binder concentration: 10 nM), 0.00424 ± 0.00025; in assay [2] (peptide modifications: H3R2me2s H3T3ph, binder concentration: 100 nM) it was 0.0153 ± 0.003; in assay [3] (setting [5]) it was 0.00264 ± 0.0012; in assay [3] (setting [6]), 0.00228 ± 0.00028. The “peptide microarray binding signal” value turned out to be 0.000982 ± 0.00014 in assay [4] (setting [5]) and 0.00075 ± 1.6e-05 in assay [4] (setting [6]).

As for ARTKQTARKSTGG [H3 1-13 A Rme2s T K Q Tph A R K S T G G], the “peptide microarray binding signal” value worked out at 0.00476 ± 0.00012 in assay [1] (peptide modifications: H3R2me2s H3T6ph, binder concentration: 50 nM); 0.0109 ± 0.00039 in assay [1] (peptide modifications: H3R2me2s H3T6ph, binder concentration: 500 nM); 0.002745 ± 2.7e-05 in assay [2] (peptide modifications: H3R2me2s H3T6ph, binder concentration: 10 nM); 0.0193 ± 0.0028 in assay [2] (peptide modifications: H3R2me2s H3T6ph, binder concentration: 100 nM); 0.000774 ± 1.9e-05 in assay [3] (setting [7]); 0.00097 ± 2e-05 in assay [3] (setting [8]). In addition, the “peptide microarray binding signal” value turned out to be 0.000876 ± 2.6e-05 in assay [4] (setting [7]) and 0.000461 in assay [4] (setting [8]).

On to ARTKQTARKSTGG [H3 1-13 A Rme2s T K Q T A R Kme S T G G], for which the “peptide microarray binding signal” value is 0.0197 ± 0.00077 in assay [1] (peptide modifications: H3R2me2s H3K9me1, binder concentration: 50 nM); 0.03 ± 0.0016 in assay [1] (peptide modifications: H3R2me2s H3K9me1, binder concentration: 500 nM); 0.0236 ± 0.0023 in assay [2] (peptide modifications: H3R2me2s H3K9me1, binder concentration: 10 nM); 0.0288 ± 0.00047 in assay [2] (peptide modifications: H3R2me2s H3K9me1, binder concentration: 100 nM); 0.0193 ± 0.003 in assay [3] (setting [9]); 0.0216 ± 0.0013 in assay [3] (setting [10]). Also, the “peptide microarray binding signal” value in assay [4] (setting [9]) was determined as 0.0154 ± 0.00086; in assay [4] (setting [10]), 0.0152 ± 0.0011.

For ARTKQTARKSTGG [H3 1-13 A R T K Q T A Rcit Kme2 S T G G], the “peptide microarray binding signal” value in assay [1] (peptide modifications: H3R8cit H3K9me2, binder concentration: 50 nM) stood at 0.0517 ± 0.0042; in assay [1] (peptide modifications: H3R8cit H3K9me2, binder concentration: 500 nM), 0.0992 ± 0.0018; in assay [2] (peptide modifications: H3R8cit H3K9me2, binder concentration: 10 nM), 0.0235 ± 0.0016; in assay [2] (peptide modifications: H3R8cit H3K9me2, binder concentration: 100 nM) it was 0.0428 ± 0.011; in assay [3] (setting [11]), 0.00302 ± 0.00049; in assay [3] (setting [12]), 0.00177 ± 5e-05. In addition, the results for the “peptide microarray binding signal” value in assay [4] (setting [11]) and in assay [4] (setting [12]) were 0.00248 ± 0.00035 and 0.00277 ± 8.7e-05, respectively.

For the molecule ARTKQTARKSTGG [H3 1-13 A Rme2a T K Q T A R K S T G G], the “peptide microarray binding signal” value in assay [1] (peptide modifications: H3R2me2a, binder concentration: 50 nM) turned out to be 0.0208 ± 0.00057; in assay [1] (peptide modifications: H3R2me2a, binder concentration: 500 nM) it was 0.0355 ± 0.025; in assay [2] (peptide modifications: H3R2me2a, binder concentration: 10 nM), 0.00889 ± 0.00042; in assay [2] (peptide modifications: H3R2me2a, binder concentration: 100 nM) it was 0.0186 ± 0.0037; in assay [3] (setting [13]), 0.0031 ± 0.00032; in assay [3] (setting [14]) it was 0.0016 ± 7.1e-05. The “peptide microarray binding signal” value in assay [4] (setting [13]) was determined as 0.00127 ± 7.4e-05; in assay [4] (setting [14]) it was 0.000634.

As for ARTKQTARKSTGG [H3 1-13 A R T K Q T A Rcit Kac S T G G], the “peptide microarray binding signal” value in assay [1] (peptide modifications: H3R8cit H3K9ac, binder concentration: 50 nM) is 0.00718 ± 9.2e-05; in assay [1] (peptide modifications: H3R8cit H3K9ac, binder concentration: 500 nM) it was 0.0143 ± 0.00071; in assay [2] (peptide modifications: H3R8cit H3K9ac, binder concentration: 10 nM) it was 0.0183 ± 0.0039; in assay [2] (peptide modifications: H3R8cit H3K9ac, binder concentration: 100 nM) it was 0.031 ± 0.01; in assay [3] (setting [15]), 0.0013 ± 3.1e-05; in assay [3] (setting [16]), 0.002 ± 0.0002. For the same molecule, the “peptide microarray binding signal” value is 0.00239 ± 0.00033 in assay [4] (setting [15]) and 0.00208 ± 0.00016 in assay [4] (setting [16]).

ARTKQTARKSTGG [H3 1-13 A Rme2s T Kac Q T A R K S T G G]: the “peptide microarray binding signal” value in assay [1] (peptide modifications: H3R2me2s H3K4ac, binder concentration: 50 nM) came to 0.0137 ± 0.00038; in assay [1] (peptide modifications: H3R2me2s H3K4ac, binder concentration: 500 nM), 0.046 ± 0.0095; in assay [2] (peptide modifications: H3R2me2s H3K4ac, binder concentration: 10 nM) it was 0.0299 ± 0.0078; in assay [2] (peptide modifications: H3R2me2s H3K4ac, binder concentration: 100 nM), 0.0957 ± 0.0077; in assay [3] (setting [17]), 0.00993 ± 0.0029; in assay [3] (setting [18]), 0.00651 ± 0.00097. Besides, the “peptide microarray binding signal” value came out at 0.0137 ± 0.0005 in assay [4] (setting [17]) and 0.00617 ± 0.00064 in assay [4] (setting [18]).

Turning to ARTKQTARKSTGG [H3 1-13 A Rme2s T Kme Q T A R K S T G G], the “peptide microarray binding signal” value amounted to 0.00815 ± 0.00038 in assay [1] (peptide modifications: H3R2me2s H3K4me1, binder concentration: 50 nM); 0.0162 ± 0.0009 in assay [1] (peptide modifications: H3R2me2s H3K4me1, binder concentration: 500 nM); 0.00573 ± 0.00037 in assay [2] (peptide modifications: H3R2me2s H3K4me1, binder concentration: 10 nM); 0.0481 ± 0.011 in assay [2] (peptide modifications: H3R2me2s H3K4me1, binder concentration: 100 nM); 0.0368 ± 0.009 in assay [3] (setting [19]); 0.0228 ± 0.00057 in assay [3] (setting [20]). For the same molecule, the entries for the “peptide microarray binding signal” value in assay [4] (setting [19]) and in assay [4] (setting [20]) were 0.00405 ± 0.0004 and 0.00329 ± 0.00019, respectively.

On to ARTKQTARKSTGG [H3 1-13 A Rme2a T K Q T A R Kme2 S T G G], for which the “peptide microarray binding signal” value stood at 0.169 ± 0.018 in assay [1] (peptide modifications: H3R2me2a H3K9me2, binder concentration: 50 nM); 0.197 ± 0.0079 in assay [1] (peptide modifications: H3R2me2a H3K9me2, binder concentration: 500 nM); 0.06 ± 0.00075 in assay [2] (peptide modifications: H3R2me2a H3K9me2, binder concentration: 10 nM); 0.0848 ± 0.012 in assay [2] (peptide modifications: H3R2me2a H3K9me2, binder concentration: 100 nM); 0.0133 ± 0.0025 in assay [3] (setting [21]); 0.0229 ± 0.0084 in assay [3] (setting [22]). The “peptide microarray binding signal” value was determined as 0.0303 ± 0.0053 in assay [4] (setting [21]) and 0.0191 ± 0.0015 in assay [4] (setting [22]).

As for ARTKQTARKSTG [H3 1-13 A Rme2s T Kme2 Q T A R K S T G], the “peptide microarray binding signal” value was 0.00476 ± 0.00032 in assay [1] (peptide modifications: H3R2me2s H3K4me2, binder concentration: 50 nM); 0.00814 ± 0.00041 in assay [1] (peptide modifications: H3R2me2s H3K4me2, binder concentration: 500 nM); 0.00967 ± 0.00038 in assay [2] (peptide modifications: H3R2me2s H3K4me2, binder concentration: 10 nM); 0.0142 ± 0.0012 in assay [2] (peptide modifications: H3R2me2s H3K4me2, binder concentration: 100 nM); 0.0186 ± 0.0024 in assay [3] (setting [23]); 0.01061 ± 5.4e-05 in assay [3] (setting [24]). For the same molecule, the “peptide microarray binding signal” value in assay [4] (setting [23]) was 0.00287 ± 0.00041; in assay [4] (setting [24]), 0.00225 ± 0.00017.
